According to the supplement of paper PMC3334620:
Over roughly 33,000 sequences, “E-score (-0.5 to 0.5)” has its median near -0.056; the highest 2% begin near 0.38. The full list was thinned out, with the highest values kept by preference.

target: Stb4 (UniProt P50104); assay: PBM E-score (8-mer binding enrichment) (E-score (-0.5 to 0.5)); higher = stronger / more preferred TF binding; conditions: protein concentration: 200 nM; construct: GST-DNA-binding domain
How it was run: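 For each ungapped eight-base word taken together with its reverse complement, the Universal PBM Analysis Suite assigned an E-score. Binding data came from GST-tagged yeast transcription factors, applied at about 100-200 nM, on universal all-10-mer Agilent arrays made double-stranded by primer extension. Fluorescent anti-GST marked bound protein, and scans were normalised with masliner.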

Chain of UniProt P50104 (P50104 whole entry, the tested form may be a part): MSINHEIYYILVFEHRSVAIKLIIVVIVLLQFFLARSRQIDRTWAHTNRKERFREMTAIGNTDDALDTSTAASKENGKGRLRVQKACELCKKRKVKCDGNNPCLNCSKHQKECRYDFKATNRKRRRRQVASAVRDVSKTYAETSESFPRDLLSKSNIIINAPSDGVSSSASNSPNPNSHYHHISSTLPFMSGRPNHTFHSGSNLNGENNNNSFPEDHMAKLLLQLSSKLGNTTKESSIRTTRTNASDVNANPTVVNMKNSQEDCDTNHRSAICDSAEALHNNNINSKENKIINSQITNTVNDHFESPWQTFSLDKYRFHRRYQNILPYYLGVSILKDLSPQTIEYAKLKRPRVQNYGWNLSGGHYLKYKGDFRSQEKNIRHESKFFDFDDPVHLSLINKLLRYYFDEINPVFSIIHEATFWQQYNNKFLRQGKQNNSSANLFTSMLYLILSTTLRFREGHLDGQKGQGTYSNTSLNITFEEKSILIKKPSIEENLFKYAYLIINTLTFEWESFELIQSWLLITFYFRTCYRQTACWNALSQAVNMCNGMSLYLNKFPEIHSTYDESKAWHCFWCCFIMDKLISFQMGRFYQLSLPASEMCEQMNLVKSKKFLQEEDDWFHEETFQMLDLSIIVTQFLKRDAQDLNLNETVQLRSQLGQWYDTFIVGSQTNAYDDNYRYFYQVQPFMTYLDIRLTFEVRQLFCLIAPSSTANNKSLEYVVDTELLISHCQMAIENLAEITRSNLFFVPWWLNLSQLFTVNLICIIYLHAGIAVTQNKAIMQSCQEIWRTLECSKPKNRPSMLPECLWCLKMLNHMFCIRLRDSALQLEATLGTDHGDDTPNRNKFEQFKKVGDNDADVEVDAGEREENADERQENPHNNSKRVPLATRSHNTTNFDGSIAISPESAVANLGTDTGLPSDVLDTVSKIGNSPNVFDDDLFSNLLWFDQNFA

Row | Sequence | PBM E-score
1 | CCGGGCCG | 0.382
2 | CACTTGGA | -0.087
3 | AAAGGGGA | -0.22
4 | AGATCGAT | -0.16
5 | TCGGCAAA | 0.41
6 | GACAAGTA | -0.0988
7 | CAAAATGC | -0.121
8 | CATCGGGC | 0.181
9 | ATCGGACA | 0.196
10 | CGGAACGA | 0.399
11 | AACGGATG | 0.304
12 | CTCTCGGC | 0.397
13 | CTTCGGAC | 0.386
14 | CCTCCGCG | 0.159
15 | GTTGCCAA | -0.164
16 | AGACTATG | -0.17
17 | CAGAGGGC | -0.151
18 | ACTCCAAC | -0.11
19 | CGTTCGGA | 0.465
20 | AGCGTAGG | -0.0217
21 | GCACCATA | -0.021
22 | ACGAATCA | -0.0567
23 | ACCGAGGC | 0.302
24 | CCCCCGAG | 0.352
25 | GTTCTCGA | -0.166

Row | Sequence | PBM E-score
26 | AGGGTATA | -0.029
27 | CCCGGGAC | 0.387
28 | ATCTATAC | 0.0424
29 | ATATTCCG | 0.393
30 | ACTTTCCT | -0.22
31 | CGAAAACA | 0.123
32 | ATGCGAGG | -0.224
33 | CAGACCTG | -0.17
34 | ATAGTCGC | -0.076
35 | CTTCGAAC | -0.00115
36 | GGCGGAAA | 0.277
37 | AACGGATA | 0.439
38 | ACTCGGGC | 0.263
39 | GAGGAGGA | -0.152
40 | AACTGTCC | 0.0472
41 | CAGTCCCC | -0.362
42 | CTGCTAGC | -0.23
43 | AAAGAGCT | -0.128
44 | TATCGGGA | 0.361
45 | AATAGTCT | -0.236
46 | GGGAAGAA | 0.0883
47 | ATCGGGTG | 0.366
48 | GGTTGGTA | 1e-05
49 | GAGTCCCA | 0.116
50 | TCCCCGAA | 0.37

Row | Sequence | PBM E-score
51 | AACTGAAA | -0.121
52 | AATCCGGA | 0.363
53 | ACGAGATC | -0.0355
54 | ACCCGACA | 0.402
55 | ATCTATGG | -0.184
56 | ATCGGCGG | 0.327
57 | GTCAGAAA | -0.203
58 | GGTCCGGA | 0.34
59 | AACCGACG | 0.304
60 | AAGATCCA | -0.0259
61 | CCAGTCCG | 0.17
62 | TAGTCGGA | 0.405
63 | TCCAAAAA | 0.0234
64 | ATTCGGGC | 0.301
65 | AATCGGGC | 0.159
66 | GCCATAAC | -0.211
67 | GTCGGAAC | 0.454
68 | ATTACCCC | 0.133
69 | AACCGATA | 0.227
70 | GGTTTTAA | 0.126
71 | CCGGTCAC | 0.108
72 | GATTCCGC | 0.222
73 | CCGCCGAA | 0.4
74 | CGAGAGTC | 0.0872
75 | CCGAAGAC | 0.374

Row | Sequence | PBM E-score
76 | CATAGTGG | -0.102
77 | ACGCCGAG | 0.352
78 | GTTGCCGA | 0.458
79 | TCGGAAAA | 0.451
80 | ACGAGTAG | -0.11
81 | CCGGAAAA | 0.441
82 | ACTCCCGA | 0.411
83 | CCTCCCGA | 0.387
84 | CGTACCGA | 0.334
85 | CACGGTGG | -0.061
86 | AGCTTCGA | -0.189
87 | AACCGAGT | 0.305
88 | CTCGGGTA | 0.478
89 | GTCGAGAA | -0.277
90 | GGGAAACA | 0.175
91 | CCGAGGCC | 0.436
92 | GGGCCGCA | 0.134
93 | ATTTTCGA | -0.256
94 | AGAGTGCG | -0.164
95 | ATTCTCGC | -0.286
96 | TGCCGGCA | 0.296
97 | CACGAGGA | -0.11
98 | CAGGATAG | -0.0723
99 | CCGAGAAG | 0.386
100 | CCTACCCA | -0.208

Row | Sequence | PBM E-score
101 | GGCGCCGA | 0.317
102 | ACGGGACA | 0.276
103 | GTCGAATA | -0.181
104 | GATAGTTA | 0.0424
105 | CCGGGTAG | 0.355
106 | AGGATAAA | -0.0635
107 | ATCGGCGC | 0.205
108 | CAACTAGA | -0.182
109 | TACCAAAA | -0.12
110 | ACTCGGAT | 0.467
111 | CATCCTAA | -0.079
112 | AGGAAGAA | -0.278
113 | AGGGATGG | -0.174
114 | CAAATCCC | 0.141
115 | GTCTAGTA | -0.11
116 | CAGCTCGC | -0.13
117 | ATTGCCGC | 0.121
118 | TCCCGGGA | 0.409
119 | AATCGGAT | 0.424
120 | AAGGATAC | -0.152
121 | TACCCCGA | 0.342
122 | GTAACCTA | 0.0635
123 | ATGTCGGA | 0.389
124 | CGCCGGAG | 0.168
125 | AACTGTGC | -0.157

Row | Sequence | PBM E-score
126 | CTAGATAC | 0.0146
127 | AAACCCGA | 0.403
128 | CGGAACGC | 0.407
129 | ATTCTGCG | -0.0218
130 | CCGAAACA | 0.364
131 | AACGCACC | -0.0468
132 | ACCCCGAC | 0.248
133 | GTCGAACA | -0.044
134 | ACCGCTTG | -0.0825
135 | ACGATTCC | 0.06
136 | CATTCTTC | -0.0802
137 | ACGGACGC | -0.0449
138 | CTCTACTC | -0.106
139 | AAGCCGAG | 0.401
140 | CACGAGAG | -0.136
141 | AAGATGTG | -0.156
142 | ACTTTCCG | 0.383
143 | GTCAGCTA | -0.259
144 | AACCGATC | 0.253
145 | CCAGCGCC | -0.0109
146 | CCTGGCAC | -0.00805
147 | CACGAGGC | -0.131
148 | CAAGTTTA | -0.136
149 | ATTCTTTC | -0.0171
150 | AATTCGAA | -0.191

Row | Sequence | PBM E-score
151 | CTGAACAA | -0.0548
152 | TCGCGGAA | 0.315
153 | AGGAACTC | -0.0879
154 | GATAAGCA | 0.136
155 | AACTTCCG | 0.451
156 | ACCTCGTA | 0.0536
157 | GCAGCCAA | -0.103
158 | CCGAGGAA | 0.387
159 | ATCTGCAT | -0.071
160 | AGGATACA | -0.261
161 | CCGAATCA | 0.361
162 | GTGTCGTA | -0.0741
163 | ATACCTCC | -0.0529
164 | TCCGAGAA | 0.455
165 | CCCGAACA | 0.393
166 | ATTTCGGG | 0.39
167 | ACAGCCGA | 0.383
168 | GCGGCTAA | 0.287
169 | CGCCGGAA | 0.392
170 | ACCGAGCG | 0.38
171 | ACGAGACG | 0.0568
172 | TACTTCTA | -0.254
173 | CAGGAACG | -0.144
174 | TATAGCCA | -0.113
